Rows were chosen to be rich in hits. Some 2.8% of all compounds tested hit in one or more screens of this group.
IP6K1 inhibitor: blocks human inositol hexakisphosphate kinase 1; Q92551; IP6K1 kinase, ADP-Glo luminescence, 2 h; stronger effect = lower value; 140,000 tested, 0.81% active; activity change, % (series mostly up to about 58 µM); in the data active means activity change below about -25%
Target sequence (Q92551 whole entry, looked up): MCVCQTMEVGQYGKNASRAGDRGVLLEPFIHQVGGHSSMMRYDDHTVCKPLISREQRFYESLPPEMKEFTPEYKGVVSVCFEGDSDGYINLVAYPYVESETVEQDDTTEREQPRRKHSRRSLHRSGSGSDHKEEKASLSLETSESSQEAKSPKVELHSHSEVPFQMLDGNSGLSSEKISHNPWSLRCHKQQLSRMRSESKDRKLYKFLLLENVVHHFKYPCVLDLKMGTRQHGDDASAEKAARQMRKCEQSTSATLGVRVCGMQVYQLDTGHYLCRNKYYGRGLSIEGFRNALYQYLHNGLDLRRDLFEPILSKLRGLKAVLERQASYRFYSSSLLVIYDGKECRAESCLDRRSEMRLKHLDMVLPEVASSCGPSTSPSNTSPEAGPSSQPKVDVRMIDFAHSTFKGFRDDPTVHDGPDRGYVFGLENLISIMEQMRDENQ
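ADP-Glo luminescence measures ADP made by human IP6K1 during a 2 h RT reaction with ATP/IP6 (mix at 1.3 mM/130 uM); top library doses 57.5 and 19.1 uM final.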
KDM5B inhibitor: KDM5B demethylase inhibition; Potency, µM (doses to about 57.7 µM), most hits filed as inhibitors; 220,000 tested, 2.6% active; KDM5B demethylase, FDH-coupled NADH fluorescence (FDH is formaldehyde dehydrogenase); Q9UGL1; AID 1347165; further: nearly all actives have a fitted effect of over 70% in size
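qHTS format, multiple compound concentrations. Buffer 50 mM HEPES pH 7.5/0.01% Tween-20; 200 nM KDM5BΔAP final; 10 min compound preincubation; substrate-mix levels 12.5 µM peptide, 25 µM α-KG, 0.25 mM NAD⁺; 30 min RT; ΔRFU.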
SNCA expr inh: reduces expression of the alpha-synuclein gene; Potency, µM (titrated, usually from 57.2 µM), hits mostly inhibitors; 140,000 tested, 0.17% active; HEK-293 SNCA-luciferase knock-in, luminescence, 24 h; further: nearly all actives have a fitted effect of over 45% in size
SNCA viab count: cell viability loss counter-screen; 150,000 tested, 0.12% active; AID 1671193; HEK-293-SNCA-luc viability, GF-AFC fluorescence, 24 h; Potency, µM (doses to about 57.1 µM), hits mostly cytotoxic; further: nearly all actives have a fitted effect of over 30% in size
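HEK-293-SNCA-luc cells (1500/well) plated 24 h, then exposed 24 h to a dilution series; GF-AFC added 30 min at 37C, fluorescence 405/540 nm; normalised to medium-only and DMSO wells, Hill fit.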
IP6K1 conf: human IP6K1 inhibition, confirmatory. shares compounds with IP6K1 inhibitor. recombinant IP6K1 kinase, ADP-Glo luminescence, 2 h. Potency, µM (series often up to 49 µM), usual class: inhibitors. 1,200 tested, 13% active. AID 1645852; further: nearly all actives have a fitted effect of over 65% in size
Of the large screens only hits and unclear results are named; the others gave an inactive call (follow-up assays come after a bar, where shown); ! = a repeat was not active. Unless noted, the call rests on the fitted dose curve; in most records, active means well fitted curve in the direction sought with a large enough effect; inconclusive means small, poorly fitted or top-dose-only effect, or another doubt; inactive means no such curve, though single readings can be large; an effect the other way counts as inactive or inconclusive.

COc1ccc(-c2noc([C@@H]3Cc4nc[nH]c4CN3Cc3cccs3)n2)cc1	KDM5B inhibitor inconclusive, SNCA expr inh inconclusive
COC1CCC12CCN(C(=O)CCc1ccccc1)CC2 (stereo unspecified)	none
Cc1ccc(-n2ncc(C(=O)NCc3cccs3)c2C2CCN(C(=O)OC(C)(C)C)CC2)c(C)c1	IP6K1 inhibitor -33, KDM5B inhibitor inconclusive, SNCA expr inh inconclusive | IP6K1 conf inactive
CCOc1ccc(C2c3c(oc4ccccc4c3=O)C(=O)N2c2nnc(C)s2)cc1OC (stereo unspecified)	IP6K1 inhibitor -37 | IP6K1 conf inactive
Cc1ccc(NC(=O)c2cnn3c(C(F)F)cc(-c4ccccc4)nc23)c(C)c1	IP6K1 inhibitor -50 | IP6K1 conf inactive
c1ccc(Oc2cc3c(cn2)NCCN(Cc2ccc4[nH]ccc4c2)C3)cc1	KDM5B inhibitor inconclusive
Cc1ccc(CNC(=O)c2ccc(-c3nnc4ccc(NC(=O)C5CCC5)cn34)cc2)cc1	KDM5B inhibitor inconclusive
O=C(CCC[C@H]1NC[C@@H]2CC1CN(Cc1ccccc1)C2)N1CCCC1	none
CN(C(=O)C(=O)Nc1ccc2nc3n(c(=O)c2c1)CCCCC3)c1cccc(C(F)(F)F)c1	none
CC(=O)N1CCCC(c2nn(-c3ccccn3)c(=O)[nH]2)C1 (stereo unspecified)	IP6K1 inhibitor -25 (no result: KDM5B inhibitor) | IP6K1 conf inactive
COCCNC(=O)c1ccc2c(c1)OCCN(c1ccccc1)C2	none
Cc1cnc(C2CCN(S(=O)(=O)c3cn(C)cn3)C2)n1C(C)C (stereo unspecified)	none
O=C(c1nc(-c2cccnc2)c2cnccn12)N1CCOCC1	none
COc1ccc(CNC(=O)CSc2ncc3c(n2)-c2cc(Cl)ccc2N(Cc2ccccc2)S3(=O)=O)cc1OC	none
Cc1ccccc1C(=O)N1CCC(c2nn(-c3ccc(Cl)cc3)c(=O)[nH]2)CC1	SNCA expr inh inconclusive
O=C(NCc1ccnc2[nH]ccc12)c1cncc(Br)c1	none
CCOC(=O)N1CCN(Cc2nc3cc(NC(=O)C(C)C)ccc3n2C(C)C)CC1	IP6K1 inhibitor -36 | IP6K1 conf inactive
COc1ccc(-c2ccccc2C(=O)NC2Cc3ccccc3C2)nn1	none (no result: KDM5B inhibitor, SNCA expr inh, SNCA viab count)
CCc1ccccc1NC(=O)C(OC(=O)c1ccccc1)C(OC(=O)c1ccccc1)C(=O)O (stereo unspecified)	none (no result: IP6K1 inhibitor, SNCA expr inh, SNCA viab count)
Cc1ccc(-c2ccc3nnc(CNC(=O)c4cccc(N(C)C)c4)n3n2)cc1	none
c1ccc(OCCn2c(CN3CCCCCC3)nc3ccccc32)cc1	none (no result: IP6K1 inhibitor, SNCA expr inh, SNCA viab count)
O=C(Nc1ccc2nc3n(c(=O)c2c1)CCCCC3)c1cccc(C(F)(F)F)c1	IP6K1 inhibitor -25.3, SNCA viab count inconclusive | IP6K1 conf inactive
Cc1ccc(CNC[C@H]2Cn3ccnc3CO2)cc1	none
COc1ccc(C(=O)Nc2ccc(NC(=O)c3cccs3)cc2)cc1OC	IP6K1 inhibitor -56, KDM5B inhibitor inconclusive, SNCA viab count inconclusive | IP6K1 conf inactive
c1cncc(CN2CCc3c(sc4ncnc(N5CCOCC5)c34)C2)c1	KDM5B inhibitor inconclusive
COc1cccc(OCC(=O)c2ccc3c(c2)N(CCCC(=O)N2CCOCC2)C(=O)CO3)c1	none
CCN1CC2(CCN(C(=O)c3cnc4c(O)cccn4c3=O)CC2)OC1=O	IP6K1 inhibitor -27, KDM5B inhibitor 32µM, SNCA viab count inconclusive | IP6K1 conf inactive
COc1ccc(C(=O)/C=C/c2ccccc2Cl)cc1CC(=O)O	none (no result: IP6K1 inhibitor, SNCA expr inh, SNCA viab count)
CCOc1cc(Br)c(C2C(C(=O)OC)=C(C)NC3=C2C(=O)c2ccccc23)cc1OCC (stereo unspecified)	IP6K1 inhibitor -32, KDM5B inhibitor inconclusive | IP6K1 conf inactive
COc1cccc(-c2cc3c(ccn3C(C)C)c(C(=O)NCc3c(C)cc(C)[nH]c3=O)n2)c1	none
CCc1ccc(NC(=O)CN(c2ccc(OC)cc2)S(=O)(=O)c2c(C)[nH]c(=O)[nH]c2=O)cc1	IP6K1 inhibitor -31 | IP6K1 conf inactive
Cc1c(Cn2c(C)nc3c(C(=O)O)cc(N4CCOCC4)cc32)cccc1C(F)(F)F	none (no result: KDM5B inhibitor) | IP6K1 conf inactive
Cc1ccc([N+](=O)[O-])cc1S(=O)(=O)N1CCn2cccc2C1c1ccccc1F (stereo unspecified)	IP6K1 inhibitor -26, KDM5B inhibitor inconclusive | IP6K1 conf inactive
O=C1N(C2CCN(Cc3ccncc3)CC2)C(c2ccncc2)C12CCCCC2 (stereo unspecified)	KDM5B inhibitor inconclusive
C=Cc1cc(O)cc2nc(-c3ccc(O)c(F)c3)oc12	IP6K1 inhibitor -28 (no result: KDM5B inhibitor, SNCA expr inh) | IP6K1 conf inconclusive
COc1ccc(Cl)cc1C(=O)NCc1nnc2ccc(-c3ccc(Cl)cc3)nn12	none
COc1cc(F)ccc1-c1nc(-c2c(C)noc2C)cc2cc(C)oc12	KDM5B inhibitor inconclusive
CN[C@@H](CO)C(=O)NCc1nc(-c2ccc(C)cc2)c(-c2ccccn2)[nH]1	IP6K1 inhibitor -45, KDM5B inhibitor inconclusive | IP6K1 conf inactive
Cc1ccc(-n2ncc(C(=O)N3CCN(c4ccc(Cl)cc4)CC3)c2C2CCN(C(=O)OC(C)(C)C)CC2)c(C)c1	IP6K1 inhibitor -35 | IP6K1 conf inactive
COc1cc(Nc2ncc3c(n2)-c2ccc(Cl)cc2C(c2c(F)cccc2OC)=NC3)ccc1C(=O)O	IP6K1 inhibitor -37! (no result: KDM5B inhibitor) | IP6K1 conf inconclusive
COc1cccc(CN(C)CC(=O)N2c3ccccc3NC(=O)CC2C)c1OC (stereo unspecified)	none (no result: IP6K1 inhibitor, SNCA expr inh, SNCA viab count)
COc1cc(O)cc(/C=C/c2cccc(O)c2)c1	IP6K1 inhibitor -45 (no result: KDM5B inhibitor, SNCA expr inh) | IP6K1 conf inconclusive
C=C(C)[C@@H]1CCC2(C(=O)OC)CC[C@]3(C)C(CCC4[C@@]5(C)C/C(=C\c6ccccc6)C(=O)C(C)(C)C5CC[C@]43C)C12 (stereo partly specified)	none (no result: IP6K1 inhibitor, SNCA expr inh, SNCA viab count)
COc1ccccc1-c1cc2[nH]ccc2c(C(=O)NCc2c(C)cc(C)[nH]c2=O)n1	none
CCCCNC(=O)Cc1csc2nc(C)c(-c3cc(C)n(-c4cccc(Cl)c4)n3)c(=O)n12	KDM5B inhibitor inconclusive
COc1ccccc1-c1cn(C)c(=O)n2cc(CN3CCNC(=O)C3)nc12	KDM5B inhibitor inconclusive
O=C(CC1CCCCC1)NNC(=O)c1cccc(Cl)c1	none (no result: IP6K1 inhibitor, SNCA expr inh, SNCA viab count)
NC(=O)c1cc(-c2ccccc2F)cc2c1OCCN2Cc1cccnc1	IP6K1 inhibitor -25, KDM5B inhibitor 35µM | IP6K1 conf inconclusive
O=C(CN1CCC(C(=O)N2CCCCCC2)CC1)c1c[nH]c2ccccc12	none (no result: IP6K1 inhibitor, SNCA expr inh, SNCA viab count)
CCCN(C(=O)Cn1ncc2c([nH]c3ccccc32)c1=O)c1ccc(F)cc1	IP6K1 inhibitor -37 | IP6K1 conf inactive
N#Cc1c(O)c2c(-c3ccc(-c4ccccc4O)cc3)csc2[nH]c1=O	IP6K1 inhibitor -46 (no result: KDM5B inhibitor) | IP6K1 conf inconclusive

Screening data as filed in PubChem.
